# aSyn UTR act: Activators working through SNCA 5'UTR binding (MLPCN); alpha-synuclein 5'UTR reporter, activators screen; activity score, % (tested at 7.5 µM), hits read low; hit rate 7.1% among 300,000; in the data active means activity score below about -60%
# Numbers without * were called inactive. These entries were drawn from the full list.
SMILES,aSyn UTR act
Fc1cccc2sc(Nc3nnc(-c4ccco4)o3)nc12,-109*
COc1ccc2c(c1)[nH]c1c(=O)n(/N=C/C3C(C)C=C(C)CC3C)c(=O)[nH]c12 (configuration not stated),58
N#Cc1ccccc1NC(=O)c1ccc2c(Cl)c3c(nc2c1)CCCC3,-219*
Cc1cccc(NC(=O)c2cccc(NC(=O)Cc3cccs3)c2)c1,-88*
Cc1ccc(Nc2nc(-c3ccc(O)c(O)c3)cs2)nc1,-216*
COc1ccc(Nc2nc(-c3c[nH]c4ccccc34)cs2)cc1,-255*
COc1ccccc1C(=O)Nc1ccc2c(C)cc(=O)oc2c1,-154*
c1ccc(-c2cn3nc4c(nc3n2)CCCC4)cc1,109
CCOc1ccc(-c2nc(C)c(C(C)=O)n2O)cc1,-173*
COC(=O)c1sc(NC(=S)NC(=O)c2ccccc2F)nc1C,-152*
O=C1/C(=C\Nc2ccc(Cl)cc2)CCN1c1ncccn1,-158*
Cc1ccc(NC(=O)C2C3/C=C\CCCCC32)cc1C (configuration not stated),-115*
COC(=O)c1sc2nc(-c3ccco3)ccc2c1N,-236*
CC(=O)Nc1cc(C(=O)OCC(=O)c2ccc(C)cc2)ccc1C,-151*
Cc1cccc(NC(=S)N/N=C/c2c[nH]c3ccccc23)c1,-65*
O=C(NC(C(=O)c1ccccc1)N1CCCCC1)c1ccccc1 (configuration not stated),-87*
COc1ccc(C(=O)Nc2sc3c(c2C(=O)O)CC(C)(C)OC3)cc1,63
CC(C)c1ccc(/C=C/C(=O)NC(=S)Nc2ccc(CN3CCOCC3)cc2)cc1,-130*
COc1ccc(NC(=O)c2cc(C3CC3)on2)c(OC)c1,-200*
Cc1cc(C)nc(NC(=O)CSc2nc3ccccc3o2)n1,-153*
CCCc1cc(C(=O)NC2CCCC2)no1,-94*
COC1c2ccccc2C(=O)N1CCc1ccc(Cl)cc1 (configuration not stated),-73*
N#Cc1ccc(N2CCc3ccccc3C2)c([N+](=O)[O-])c1,81
Brc1ccc(COc2cccc3cccnc23)cc1,-81*
c1cncc(-c2nc(NCCCn3ccnc3)c3ccccc3n2)c1,-66*
SMILES,aSyn UTR act
CNc1nc(N/N=C/c2cc3c(cc2[N+](=O)[O-])OCO3)nc(Nc2ccccc2)n1,74
CCc1ccc(C(=O)Nc2cc(C)on2)o1,-112*
Cc1ccsc1/C=N/NC(=O)C(=O)NCC(C)C,-77*
COc1ccc(C(=O)NC(=S)NC(C)C)cc1Br,-70*
O=[N+]([O-])c1cc(Br)cc(C=Nc2ccc3c(c2)OCO3)c1O,-89*
CC1(C)CC(=O)c2sc(NC(=O)c3ccco3)nc2C1,-120*
CC(C)(C)c1ccc(OCc2cnc(Cl)s2)cc1,-105*
O=C(CSc1ncc(-c2ccccc2)[nH]1)Nc1ccccc1F,-126*
O=C1CC(c2cc(-c3ccccc3)no2)C1,-99*
COc1ccc(C(=S)Nc2ccc(C)cc2)cc1,-153*
Cc1ccc(N2C(=O)NC3(CCCCC3)C2=O)cc1,-64*
COc1ccc(C(=O)c2ccc(N(C)C)cc2)c2ccccc12,74
OC(c1cc(-c2ccc(C(F)(F)F)cc2)nc(C(F)(F)F)c1)C1CCCCN1 (configuration not stated),103
Cc1ccc(Nc2nnc(SCC(=O)Nc3cccc(S(=O)(=O)N4CCCCC4)c3)s2)cc1,-119*
Cc1cccc(-n2cc(-c3ccccc3)[nH]c2=S)c1,-108*
Nc1nonc1-n1nnc(C(=O)N/N=C/c2ccc(OCc3ccccc3F)cc2)c1CNc1ccccc1,-75*
Fc1ccc(Nc2ccc(-c3ccc(F)cc3)nn2)cc1,-161*
O=[N+]([O-])c1ccc(-c2cn(-c3ccccc3F)c(=S)[nH]2)cc1,-94*
O=C(Nc1ccc2c(c1)CCCN2C(=O)c1ccco1)c1cc([N+](=O)[O-])ccc1Cl,-94*
Cc1ccc(NC(=O)Nc2ccc3c(c2)OCO3)nc1,-193*
CN(/N=C/c1cc([N+](=O)[O-])ccc1O)c1ccccc1,-159*
CC(=O)n1cc(N(C(=O)CCl)c2ccccc2)c2ccccc21,106
Cc1nc2ccccc2n1-c1nc(-c2ccco2)cc(C(F)(F)F)n1,90
CCC(C)[C@H](NC(=O)[C@@H]1Cc2ccccc2CN1)C(=O)Nc1ccc2c(c1)OCO2 (some centres not stated),-101*
Cc1ccc(C(=O)N/C(=C\c2ccc(-c3ccc(Br)cc3)o2)C(=O)NCCCN(C)C)cc1,100
SMILES,aSyn UTR act
O=C(Nc1nccs1)c1cc2c(s1)CCCCC2,72
c1ccc(SCc2nc3ccccc3[nH]2)cc1,-133*
N#C/C(=C(/O)c1ccc(-c2cccc([N+](=O)[O-])c2)o1)c1nc2ccccc2s1,-105*
CCOc1cccc(C(=O)NC(=S)Nc2ccccc2)c1,-184*
N#Cc1c(C(F)(F)F)cc(-c2ccc(Cl)c(Cl)c2)nc1SCCN1CCOCC1,-64*
C(=C\c1ccccn1)/c1cccnc1,-76*
CC(C)(C)c1ccc(C(=O)Nc2ccc(C=C(C#N)C#N)cc2)cc1,-175*
Cc1ccc(C(=O)c2coc3ccc(O)c(Cl)c23)cc1,-163*
CCOC(=O)c1ccc(Nc2nnc(C)c3ccccc23)cc1,-104*
CCc1ccccc1NC(=S)N=Nc1c(O)n(C)c2ccc(S(=O)(=O)N3CCOCC3)cc12,80
Cn1cc(Cl)c(C(=O)Nc2nc3ccc([N+](=O)[O-])cc3s2)n1,-68*
O=C(Nc1nc2cc3c(cc2s1)OCCO3)C1=COCCO1,99
O=C(C[n+]1cc(-c2ccc(F)cc2)n2c1CCC2)c1cccs1,-144*
COc1cc(/C=C/c2ccc(O)cc2)cc(OC)c1,-156*
CC(=O)c1c(C)oc2c1C(=O)c1ccccc1C2=O,-62*
Oc1ccc(Cl)cc1N=Nc1ccccc1,-70*
O=C(Cc1ccccc1)NNc1ccc2ccccc2c1,-101*
COc1ccc2oc(C(=O)c3ccccc3)c(N)c2c1,-174*
N#CCc1ccc(C(=O)c2ccccc2)s1,-70*
Cc1csc2ncc(C(=O)NCCc3ccccc3)c(=O)n12,-134*
N#CCCCC#Cc1ccc2c(c1)COc1c3ccccc3nn1-2,77
COc1ccccc1NS(=O)(=O)c1cccc(NC(=O)c2cc3ccccc3oc2=O)c1,-114*
Cc1ccc(C(=O)OCc2nc3ccccc3s2)o1,-103*
CCOC(=O)c1sc(=NC(=O)c2cccc(C)c2)n(C)c1C,-151*
O=[N+]([O-])c1cc(N=Nc2ccc3ccccc3c2)ccc1O,-104*
SMILES,aSyn UTR act
CCC(=O)Nc1ccc(C(=O)Nc2cccc(C)n2)cc1,-169*
COc1ccccc1C(=O)Nc1cccc(NC(=O)c2ccccc2OC)n1,-112*
O=C(Nc1nc(-c2ccc(Cl)cc2)cs1)C1=COCCO1,-109*
CCOC(=O)c1c(C)oc2c1c(CN1CCN(C(=O)OCC)CC1)c(O)c1ccccc12,-205*
COc1ccc(NC(=O)CN2CCC(C)CC2)c([N+](=O)[O-])c1,-68*
COc1cc(C2c3cc4c(cc3C(OC3OC5COC(c6cccs6)OC5C(O)C3O)C3COC(=O)C23)OCO4)cc(OC)c1O (configuration not stated),82
Fc1c(F)c(F)c(N/N=C/c2c[nH]c3ccccc23)c(F)c1F,-103*
O=C(NCCn1ccc2ccccc21)c1ccc2c(c1)OCO2,-108*
Cc1cc(SCC(=O)N/N=C/c2ccc(O)cc2O)c(C)cc1Br,78
O=C(/C=C/c1ccc(-c2ccccc2)o1)c1ccccc1,-66*
O=S(=O)(/N=C(/Nc1ccccn1)c1ccc(Cl)cc1)c1ccc(Cl)cc1,-91*
Cc1ccnc(Nc2nc(-c3ccc(O)cc3O)cs2)c1,-136*
O=C(Oc1ccc(/C=N/NC(=O)c2ccccn2)cc1)c1ccc(Br)cc1,-124*
Cc1occc1C(=O)Nc1cccc(C(=O)O)c1,-85*
c1ccc(Oc2ccc(-c3ccn[nH]3)cc2)cc1,-79*
